# Screening data: PubChem BioAssay, National Center for Advancing Translational Sciences (NCATS)
# Compounds with a hit are over-represented: about 5.9% of the library has one in this group of screens.
# RORgamma inh = blocks mouse ROR gamma transcriptional activity. AID 2551. P51450. Potency, µM (highest dose often 53.6 µM), for the others: at the highest dose activity change, negative = inhibition, usual class: inhibitors. Drosophila S2 Gal4-RORgamma UAS-luciferase reporter, 20 h. hit rate 5.4% among 310,000; also: % is scaled to controls: 0 for no effect and ±100 for the full control effect; nearly all actives have a fitted effect of over 60% in size
# Target sequence (P51450 whole entry, looked up, the tested form may be a part): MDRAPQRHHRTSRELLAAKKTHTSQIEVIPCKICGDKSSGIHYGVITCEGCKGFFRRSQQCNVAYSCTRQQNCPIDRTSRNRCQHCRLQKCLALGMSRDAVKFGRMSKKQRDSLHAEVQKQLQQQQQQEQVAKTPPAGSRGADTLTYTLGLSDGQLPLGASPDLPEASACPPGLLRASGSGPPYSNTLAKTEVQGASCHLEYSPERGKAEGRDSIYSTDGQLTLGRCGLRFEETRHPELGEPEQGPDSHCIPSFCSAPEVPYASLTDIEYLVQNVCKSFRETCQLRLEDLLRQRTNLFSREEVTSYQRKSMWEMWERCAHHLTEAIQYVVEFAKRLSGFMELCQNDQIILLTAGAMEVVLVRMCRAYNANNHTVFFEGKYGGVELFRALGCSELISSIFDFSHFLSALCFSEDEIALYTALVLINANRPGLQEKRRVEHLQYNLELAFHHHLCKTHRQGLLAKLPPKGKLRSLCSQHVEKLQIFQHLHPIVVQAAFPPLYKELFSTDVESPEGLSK
#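 Schneider cells (Drosophila), stable Gal4 DBD–ROR gamma + UAS-luc; 1 hr cmpd preincubation; Cu2+ induction 700 uM final; 20 hr ambient; luminescence.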
# VP16 counter = inhibits Gal4-VP16 luciferase reporter, ROR gamma counter-screen; Drosophila S2 Gal4-VP16 UAS-luciferase, luminescence, 20 h; Potency, µM (titrated, usually from 53.6 µM), for the others: at the top dose activity, negative = inhibition, actives largely listed as inhibitors; hit rate 3.5% among 310,000;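 also: Gal4-VP16 expression switched on by copper sulfate through the metallothionein promoter; % is scaled to controls: 0 for no effect and ±100 for the full control effect; nearly all actives have a fitted effect of over 50% in size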
# GLP1R ag = agonists of human GLP-1 receptor; P43220; HEK293 GLP-1R CRE-luciferase, luminescence, 4-6 h; cells express a hypersensitive GLP-1R form; Potency, µM (titrated, usually from 45.6 µM), inactives show top-dose activation, usual class: activators; hit rate 0.007% among 380,000; also: % of control where 0% means no effect
# GLP1R cytotox = cytotoxicity counter-screen for GLP-1 receptor inverse agonists | HEK293 cAMP-luciferase reporter cells, luminescence, 24 h | Potency, µM (titrated, usually from 38.3 µM), inactives show top-dose activity change, negative = inhibition, hits mostly inhibitors | hit rate 0.13% among 410,000 | AID 624418;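 also: loss of luciferase light is scored as toxicity; % is scaled to controls: 0 for no effect and ±100 for the full control effect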
#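 Quantitative HTS format, 1536 wells, 200 cells/uL seeded. Compounds: 23 nL, 24 h, 37 °C. Detection: luciferase reagent, luminescence at 12 min RT; decreased signal taken as cytotoxic.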
# GLP-1R inv ag = inverse agonists of human GLP-1 receptor. P43220. HEK293 GLP-1R CRE-luciferase, luminescence, 24 h; GLP-1R form is constitutively active. Potency, µM (top dose mostly 38.3 µM), for the others: top-dose activity change, negative = inhibition, most hits filed as inhibitors. hit rate 1.6% among 410,000. AID 624417; also: % is scaled to controls: 0 for no effect and ±100 for the full control effect; nearly all actives have a fitted effect of over 55% in size
#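 HEK293 cells stably co-expressing a cAMP-responsive luciferase reporter and constitutively active GLP-1R were seeded, incubated 12 h, then exposed to compounds for 24 h at 37 C. Luminescence was read 12 min after detection reagent; inverse agonists lower signal.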
# An asterisk follows results filed as active; ? = inconclusive; . = no result given; [ ] = remark or other dose. Calls follow the shape of the dose curve; as a rule, active = well fitted curve in the direction sought with a large enough effect; inconclusive = small, poorly fitted or top-dose-only effect, or another doubt; inactive = no such curve, though single readings can be large; an effect the other way counts as inactive or inconclusive. Potency is read from the fitted curve at half-maximal effect.
SMILES,RORgamma inh,VP16 counter,GLP1R ag,GLP1R cytotox,GLP-1R inv ag
O=C(Nc1c(C(=O)N2CCN(c3ccccc3)CC2)oc2ccccc12)c1ccco1,.,.,.,-1%,3%
O=C(NNc1nc2cc3c(cc2s1)OCCO3)c1ccccc1,4µM*,-16%,13%,-2%,2%
O=C(C#Cc1ccccc1)c1ccc([N+](=O)[O-])cc1,11µM*,7.9µM*,0%,-13%,-24%
COc1ccc(-c2cc(C(=O)N3CCOCC3)c3ccccc3n2)cc1OC,.,.,28%,15%,32%
CCOc1cc(C(=S)N2CCCCC2)ccc1OS(=O)(=O)c1ccc(Cl)cc1,10µM*,-21%,-3%,3%,0%
COc1ccc(CCC(C)N2CCC(CO)(Cc3ccccc3)CC2)cc1 (stereo not drawn),-2%,-7%,7%,0%,7.9µM*
O=C1/C(=C/c2cccnc2)SC(=S)N1CC1CCCO1 (stereo not drawn),10µM*,6%,2%,9%,0%
CNC(=O)c1cc(S(=O)(=O)NCc2ccncc2)ccc1OC,-5%,?,-4%,-18%,0%
CCCc1cc(=O)[nH]c(SCC(=O)Nc2sc3c(c2C#N)CCC(C)C3)n1 (stereo not drawn),14%,3%,-1%,-20%,?
COc1ccc(-n2c(N)c(C(=O)NCC3CCCO3)c3nc4ccccc4nc32)c(OC)c1 (stereo not drawn),27%,-12%,7%,275%,0%
Nc1ncc([N+](=O)[O-])c(N2CCCCCC2)n1,11µM*,-22%,-2%,-8%,?
Cc1ccc(-n2c(O)c(/C=N/NC(=O)C3COc4ccccc4O3)c3ccccc3c2=O)cc1 (stereo not drawn),4µM*,3.2µM*,-9%,65%,?
COc1cc2c(cc1OC)CN(c1nc(CN3CCCCC3)nc3sc4c(c13)CCCC4)CC2,11µM*,?,2%,1%[1.53 µM],?
S=c1[nH]nc(C2CCCCC2)n1/N=C/c1cccc(Cl)c1Cl,3.5µM*,5µM*,8%,12%,?
COc1ccc(-n2c(=O)c(-c3ccccc3)nc3cnc(N4CCOCC4)nc32)cc1,-76%,-3%,.,.,.
COc1cc2c(cc1OC)CN(C(=S)Nc1ccccc1)CC2,11µM*,-9%,1%,-2%,-1%
CC(C)C[C@H](NC(=O)c1[nH]cnc1C(=O)N[C@@H](C)c1ccccc1)C(=O)OCc1ccccc1,?,?,-1%,-13%,4.5µM*
CC(C)C1=NN(C(=O)c2ccccc2)C(O)(C(C)(C)C)C1 (stereo not drawn),4.5µM*,?,-14%,?,13µM*
CC(C)CNC(=O)NC1(C(F)(F)F)Oc2ccccc2O1,-34%,-9%,-2%,24%[7.66 µM],27%[7.66 µM]
Cc1ccc(O)c(/C=N/NC(=O)C2=NNC(c3ccccc3)(c3ccccc3)C2)c1,1.4µM*,2.8µM*,.,.,.
Cc1ccnc(N(C(=O)Nc2ccccc2)C2=NCC(C)(C)S2)c1,11µM*,?,8%,?,-35%
CCCn1c(C)nc2c(Nc3ccccc3)nc(C)nc21,-37%,8%,.,.,.
Cc1ccccc1OCC(=O)Nc1cccc(C(=O)OCc2cc(=O)n3c(C)csc3n2)c1,.,.,.,-1%,?
CC(=O)OCc1cnc(C)c2oc(=O)c(C(=O)Nc3ccc(F)cc3C)cc12,.,.,0%,14%,6%
Cc1nn2c(Nc3ccc(F)cc3)c3c(nc2c1-c1ccccc1)CCC3,2.8µM*,?,0%,-9%,-7%
SMILES,RORgamma inh,VP16 counter,GLP1R ag,GLP1R cytotox,GLP-1R inv ag
O=C(N/N=C/c1ccco1)c1cc([N+](=O)[O-])cc([N+](=O)[O-])c1,5.6µM*,10µM*,2%,1%,4%
COc1ccc(/C=N/NC(=S)NCc2ccccc2)cc1OC,10µM*,?,17%,?,?
CCCCS/C(N)=N/N=C/c1cc(C)ccc1O,5.6µM*,5µM*,35%,-14%,10µM*
CO/N=C(/C(=O)N[C@@H]1C(=O)N2C(C(=O)O)=C(CSc3cnns3)CS[C@H]12)c1csc(N)n1,16%,1%,-4%,.,.
COc1ccc(-c2nnc(SCC(=O)c3ccc[nH]3)o2)cc1,?,?,-8%,-14%,0%
CC(=O)Nc1ccc(NC(=S)NC(=O)c2ccc([N+](=O)[O-])cc2)cc1,-13%,-3%,2%,-3%,2%
S=C(NCCc1ccc(Cl)cc1)NC1CCCCC1,3.5µM*,5µM*,-1%,?,?
O=C(O)c1ccc2c(=O)n(-c3ccccc3F)c(=S)[nH]c2c1,-19%,4%,0%,0%,-10%
O=C(NC1CCC(C(=O)O)CC1)OCc1ccccc1 (stereo not drawn),?,6%,0%,5%,-10%
COc1ccc(CCNC(=O)c2sc3nc4n(c(=O)c3c2C)CCCC4)cc1OC,.,.,.,6%,12%
CCN(CC)C(=O)Oc1c(Cl)cc(Cl)c2cccnc12,3%,-11%,6%,1%,?
O=[N+]([O-])c1ccc(N2CCCC2)nc1N1CCCC1,26%,-1%,20%,2%,-6%
Cc1ccc(NC(=O)CSc2nccn2C2CCCC2)cc1Cl,.,.,.,2%,?
COc1ccc(-c2c(C3C4C=CCCC4(C)C(=O)N3Cc3ccccc3)ccc3ccccc23)cc1 (stereo not drawn),-24%,-17%,.,.,.
COc1cccc(/C=C/C2=CC(C)(C)NC(=S)N2)c1,1.3µM*,5µM*,6%,?,?
COc1ccc(/C=C/C(=O)c2ccc(C)s2)cc1,-38%,17%,.,.,.
Cc1cccc(C(=O)NC(=S)NCc2cccnc2)c1,16µM*,?,-2%,-12%,-2%
CCOC(=O)Cn1c(=O)oc2cc(S(=O)(=O)Nc3ccccc3F)ccc21,.,.,.,6%,-2%
O=S1(=O)CC/C(=N\O)c2ccccc21,?,-21%,-3%,17%,0%
CCOC(=O)C1CCCN(S(=O)(=O)c2ccc(C)cc2)C1 (stereo not drawn),?,-15%,7%,21%,-15%
S=C1NCCc2ccc(Cl)cc2C1c1ccccc1 (stereo not drawn),1.3µM*,2.5µM*,-6%,?,11µM*
CNC(=O)c1[nH]cnc1C(=O)N[C@@H](Cc1ccccc1)C(=O)OC(C)(C)C,7.9µM*,?,-1%,16%,10%
